The target of this assay is Fibrinogen beta chain (Homo sapiens) (UniProt P02675). The assay can be described thus: inhibitors of Tn6 peptide binding to fibrin DD(E), confirmation, biochemical, fluorescence polarization, human fibrin, Tn6 probe (AID 720631).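 Also: 0% = plate median of compound wells and 100% = inhibitor peptide control.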 Conditions: FP displacement of TRITC-Tn6 peptide from DD(E); at 8.3 µM; active compounds read high.

Some of the results follow. Values without a mark were called inactive.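 The calls were made as follows: active = inhibition above the mean of compounds lying within the control limits plus 3 SD (cut at about 16% in these data); inactive = the rest.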

Chain of Fibrinogen beta chain (Homo sapiens) (P02675 whole entry, looked up): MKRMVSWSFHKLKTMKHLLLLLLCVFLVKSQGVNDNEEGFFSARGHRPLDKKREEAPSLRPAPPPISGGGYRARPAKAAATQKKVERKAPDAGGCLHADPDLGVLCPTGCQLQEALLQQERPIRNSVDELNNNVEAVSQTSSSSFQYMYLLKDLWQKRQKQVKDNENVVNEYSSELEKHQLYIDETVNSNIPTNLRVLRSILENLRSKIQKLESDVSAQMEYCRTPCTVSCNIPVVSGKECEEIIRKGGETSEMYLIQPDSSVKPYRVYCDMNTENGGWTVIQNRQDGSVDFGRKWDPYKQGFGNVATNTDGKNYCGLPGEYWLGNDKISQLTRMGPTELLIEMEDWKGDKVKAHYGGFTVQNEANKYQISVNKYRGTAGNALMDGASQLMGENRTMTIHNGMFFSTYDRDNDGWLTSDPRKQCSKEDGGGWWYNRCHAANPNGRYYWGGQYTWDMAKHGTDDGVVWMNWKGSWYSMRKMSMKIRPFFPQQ

As to `Cc1cc(N2CCNC[C@@H]2C)ccc1N1CC[C@H](O)C1`, the inhibition was 2.65%. Consider `COc1ccc2c(c1O)-c1cccc3c1[C@@H](C2)N(C)CC3`, for which the inhibition was -8.1%.

The values are drawn from PubChem BioAssay AID720631 (The Scripps Research Institute Molecular Screening Center, 2013).
